Only a sample is shown.
aSyn 5UTR act = Activators working through SNCA 5'UTR binding (MLPCN); AID 1814; activity score, % (tested at 7.5 µM), hits read low; alpha-synuclein 5'UTR reporter, activators screen; actives 7.1% (n = 300,000); in the data active means activity score below about -60%
Active calls of the source: *.

`O=C(NNC(=S)NC1CCCCC1)c1ccc(Cl)s1` gave aSyn 5UTR act -62*.
For CCOC(=O)c1c(C)[nH]c(C(=O)Nc2ccc3c(c2)OCO3)c1C the results were aSyn 5UTR act -99*.
CCCCCOC(=O)c1[nH]c2c(c1C)C(=O)C(C(=O)OC)C(C)C2 (centres undefined) was read as aSyn 5UTR act -73*.
Screening CCC(C)Nc1nc(N)c([N+](=O)[O-])c(Nc2cc(OC)ccc2OC)n1 (centres undefined) returned aSyn 5UTR act 97.
`CCOC(=O)CCS(=O)(=O)c1nc(-c2ccccc2)cc(C(F)(F)F)n1` gave aSyn 5UTR act -129*.
CCOc1cc2c3c(c1)C(C)=CC(C)(C)N3C(=O)C2=O was read as aSyn 5UTR act -74*.
`CC(OC(=O)CNC(=O)c1ccccc1F)C(=O)Nc1nc(-c2ccccc2)cs1` (centres undefined) gave aSyn 5UTR act -104*.
Screening Cc1ccc(NC(=O)c2sc(Cl)nc2-c2ccccc2)cc1 returned aSyn 5UTR act -63*.
`Cn1ccs/c1=N\C(=O)Nc1ccccc1` gave aSyn 5UTR act -128*.
Cc1ccc(N2CN=C(c3ccccc3)NC2=S)cc1 was read as aSyn 5UTR act -113*.
COc1ccc(Nc2nc3ccccc3n2C)cc1 was read as aSyn 5UTR act -101*.
CCOC(=O)c1cc(C(=O)Nc2cccc(C)c2)nn1C was read as aSyn 5UTR act -121*.
Cc1cc2oc(C(=O)Nc3cccnc3)c(C)c2cc1C was read as aSyn 5UTR act -114*.
`Cc1cc(NC(=O)NC(=O)c2cccc(OC(F)(F)C(F)F)c2)n[nH]1` gave aSyn 5UTR act -119*.
Screening Cc1ccc(/C=C2\SC(=S)N(CCCC(=O)NC3CCCC3)C2=O)cc1 returned aSyn 5UTR act 98.
For Cc1ccc(N(CC(=O)NCCSc2ccccn2)S(C)(=O)=O)cc1 the results were aSyn 5UTR act -98*.
For Cc1cccc(NC(=O)c2cccc(OC(=S)N3CCOCC3)c2)c1C the results were aSyn 5UTR act -66*.
For COC(=O)CCC(=O)NC(=S)Nc1sc(C)c(C)c1C(N)=O the results were aSyn 5UTR act 90.
`COc1ccccc1N1CCN(C(=O)CSc2ccccc2)CC1` gave aSyn 5UTR act -82*.
For CC(=O)C1=C(O)C(=O)N(c2ccc(Br)cn2)C1c1ccc(Br)cc1 (centres undefined) the results were aSyn 5UTR act -101*.
COc1ccccc1C(=O)Nc1ccc2c(C)cc(=O)oc2c1 was read as aSyn 5UTR act -154*.
For CC1Cc2ccccc2N1c1ncnc(N)c1[N+](=O)[O-] (centres undefined) the results were aSyn 5UTR act 69.
For CCCCCCCn1ccc(=N)cc1 the results were aSyn 5UTR act 56.
For O=C(NC(=S)Nc1nc(-c2ccccc2)cs1)c1ccco1 the results were aSyn 5UTR act -77*.
Screening COc1cccc(/C=N/NC(=O)c2ccc(-c3ccccc3)cc2)c1O returned aSyn 5UTR act 76.
Screening COc1ccc(NC(=O)c2sccc2C)cn1 returned aSyn 5UTR act -115*.
For O=C(Cc1ccc(S(=O)(=O)N2CCOCC2)s1)Nc1ccc(N2CCOCC2)cc1 the results were aSyn 5UTR act -99*.
Cc1ccc(NC(=O)c2cccc3cccnc23)cc1 was read as aSyn 5UTR act -91*.
`COc1ccc(OCc2cc(C(=O)N(C)CCC3CCOCC3)no2)c(Cl)c1` gave aSyn 5UTR act -75*.
`O=C(c1cc([N+](=O)[O-])ccc1N1CCCCC1)N1CCc2ccccc21` gave aSyn 5UTR act 81.
For COc1cccc2cc(C(=O)NCCc3ccccc3)oc12 the results were aSyn 5UTR act -84*.
`Cc1cc2nc(C3CCN(Cc4nnnn4Cc4ccccc4)CC3)[nH]c2cc1C` gave aSyn 5UTR act 74.
`Cc1ccc(-c2nc(N/N=C/c3cccnc3)c3ccccc3n2)cc1` gave aSyn 5UTR act -258*.
Screening Cc1cc(C(=O)COC(=O)Cc2n[nH]c(=O)c3ccccc23)c(C)n1-c1ccc2c(c1)OCCO2 returned aSyn 5UTR act -100*.
Screening CC(=O)c1cccc(NC(=S)NC(=O)CC(C)(C)C)c1 returned aSyn 5UTR act -134*.
COC(=O)c1ccc2nc(NC(=O)C3CC3)sc2c1 was read as aSyn 5UTR act -146*.
Screening COc1ccc(-c2nc3nc(C)cc(C)n3n2)cc1 returned aSyn 5UTR act -135*.
Screening Cc1nc(NC(=S)Nc2ccccc2)sc1C returned aSyn 5UTR act -166*.
Screening Cc1ccc(C(=O)Nc2sc3c(c2C#N)CCCCC3)cc1C returned aSyn 5UTR act -191*.
`c1ccc2[nH]c(SCC3CCCCO3)nc2c1` (centres undefined) gave aSyn 5UTR act -76*.
`O=C(NC(=S)Nc1ccc(N2CCCCC2)cc1)c1cccs1` gave aSyn 5UTR act -104*.
`COc1cccc(-c2nnn(CC(=O)N3CCCCC3)n2)c1` gave aSyn 5UTR act -74*.
For CC1CCN(C(=O)c2cc3ccccc3o2)CC1 the results were aSyn 5UTR act -131*.
`Cc1[nH]n(-c2ccccc2)c(=O)c1N=Nc1ccc(F)cc1` gave aSyn 5UTR act -81*.
`CCc1ccc(OCC(=O)Nc2ccncc2)c(Br)c1` gave aSyn 5UTR act -442*.
`O=C(c1ccc(F)cc1)c1cc2ccc(O)cc2oc1=O` gave aSyn 5UTR act -62*.
Screening O=C(O)c1ccc(N/N=C/c2cc3ccccc3nc2Cl)cc1 returned aSyn 5UTR act -143*.
Screening NC(=O)CN1C(=O)C(O)(CC(=O)/C=C\c2ccc3c(c2)OCO3)c2ccccc21 (centres undefined) returned aSyn 5UTR act -70*.
`COc1ccc(OCC(=O)Nc2cccc(NC(=O)COc3ccc(OC)cc3)n2)cc1` gave aSyn 5UTR act -136*.
For O=C(Cn1nc(-c2ccccc2)c2ccccc2c1=O)Nc1ccccn1 the results were aSyn 5UTR act -66*.
Fc1ccc(Cc2nnc(-c3cccs3)o2)cc1 was read as aSyn 5UTR act -114*.
For CCOc1ccc(C(=O)N2CCc3ccccc32)cc1 the results were aSyn 5UTR act -104*.
For COc1ccc(/C=N/Nc2cc(C)nc3ccccc23)cc1 the results were aSyn 5UTR act -85*.
O=[N+]([O-])c1ccc(O)c2ncccc12 was read as aSyn 5UTR act 72.
`Cc1ccc2c(CC(=O)Nc3ccc(N4CCN(C)CC4)cc3C)coc2c1` gave aSyn 5UTR act -68*.
`COc1ccc(CCNc2ncnc3sc(C)cc23)cc1OC` gave aSyn 5UTR act 77.
Screening Clc1nc2ccccc2cc1-c1nnn(-c2ccccc2)n1 returned aSyn 5UTR act -160*.
Screening Cc1nnsc1C(=O)N/N=C/c1ccc2ccccc2c1O returned aSyn 5UTR act 120.
Screening COc1ccc(NC(=O)c2cc(Br)c(Br)s2)cn1 returned aSyn 5UTR act -69*.
`O=C(/C=C/c1ccc(OCCCF)cc1)N1CCOCC1` gave aSyn 5UTR act -70*.
CC(=O)c1ccc(NC(=S)NCc2ccco2)cc1 was read as aSyn 5UTR act -67*.
